The structures appear in SMILES notation. Calls of active or inactive are those of the source. Rule for the calls: active = hit-call score of the fitted dose curve at least 0.9, where 1 is the maximum; inactive = score below 0.9.

This assay can be described thus: CCTE_Shafer_MEA_dev_network_spike_peak: CCTE's Neural Network Formation Assay for Mean Number of Electrodes in Network Spike, Shafer Lab (AID 2284049). How it is done: CCTE_Shafer_MEA_dev assay is conducted using Axion Biosystems 48 well microelectrode array (MEA) plates and Maestro recording system. Each well of the MEA plate contains a grid of 16 microelectrodes embedded in the culture surface. Electrically active cells, such as neurons, can be cultured over the electrodes, and electrical activity in these cells can be recorded extracellularly. The spontaneous firing of neurons is captured from each electrode on a microsecond timescale providing both temporally and spatially precise data. […] The CCTE_Shafer_MEA_dev assay uses primary cultures of rat cortical neurons. Recordings are made on days post-plating 5, 7, 9 and 12. As these cultures mature over time, neural networks develop functional activity and form cohesive networks in which electrical activity can be highly coordinated. CCTE_Shafer_MEA_dev_network_spike_peak is 1 of 19 assay components of the CCTE_Shafer_MEA_dev assay. It measures the average number of electrodes participating at the peak of a network spike (the peak of a temporally-clustered group of action potential firing across multiple electrodes) during a recording in a microelectrode array (MEA) using Axion Biosystems Maestro 768 channel amplifier with the AxIS adaptive spike detector. To collapse across multiple recordings made on days post-plating 5, 7, 9 and 12, the trapezoidal area-under-the-curve of the component is calculated.Data from the assay component CCTE_Shafer_MEA_dev_network_spike_peak was analyzed into 1 assay endpoint. This assay endpoint, CCTE_Shafer_MEA_dev_network_spike_peak, was analyzed in the negative analysis fitting direction relative to DMSO as the negative control and baseline of activity. Using a type of functional reporter, gain or loss-of-signal activity can be used to understand electrical activity.
On the day prior to culture, each well was coated thoroughly with 150 uL of 0.05% polyethyleneimine (PEI, Sigma Cat P3143) in 50 mM HEPES (Sigma Cat H7523) at a pH of 8. The plate was incubated at 37C for one hour. PEI was rinsed out with 500 uL of sterile water three times. Plates were stored at 4C until the day of culture. This culture was plated at a seeding density of 1.5 x 10^5 cells/well on a 48-well MEA plate, prepared as described above. Cells were administered via a 25 uL media/laminin ([…]; Sigma Cat L2020-1MG) drop directly onto the microelectrode array, as adding the cells with the laminin results in better attachment than pre-coating with laminin. After 2 hours, an additional 475 uL of cortical media was added and the cells returned to the incubator. Exposure starts at day 0 of plating and is continued over twelve days of network development until the experiment is terminated. Cells are fed with fresh medium on DIV 5 and 9, following the recordings on those days. The entire volume of media in the well is exchanged and any vehicle or compound treatment is renewed. Complete details are found in OP-NHEERL/ISTD/SBB/TJS/2015-03-r0 (available on request, email shafer.tim@epa.gov). Measurement of the electrical activity is non-invasive, and recordings can be made from the same plate over multiple different days of the culture. In cortical neurons, this allows for the measurement of extracellular action potentials over the period during which networks form in the MEA plate.
What is called AC50 is the midpoint of the concentration-response curve, whichever way the signal moves. Consider `CCOCn1c(-c2ccc(Cl)cc2)c(C#N)c(Br)c1C(F)(F)F`, for which the AC50 is 8.42 µM (active). As to `CC1(C)[C@H](C(=O)O[C@H](C#N)c2cccc(Oc3ccccc3)c2)[C@@H]1/C=C(\Cl)C(F)(F)F`, the AC50 was 8.95 µM (active). Consider `CC(=O)C(F)(F)C(F)(F)F`, for which the molecule was called inactive. Turning to `C=CCOC(F)(C(F)(F)F)C(F)(F)F`, the AC50 is 0.0255 µM (active).

`C=CC(F)(C(F)(F)F)C(F)(F)C(F)(F)F` (stereo not given): the call was inactive. Consider `Cc1cc(C(F)(C(F)(F)F)C(F)(F)F)ccc1NC(=O)c1cccc(I)c1C(=O)NC(C)(C)CS(C)(=O)=O`, for which the AC50 is 18 µM (active). In the case of `O=S(=O)(F)C(F)(F)C(F)(F)C(F)(F)C(F)(F)F`, the result was inactive.

In the case of `NC(=O)c1ccc(N)nc1`, the AC50 is 4.53 µM (active). Turning to `FC(F)OCC(F)(F)C(F)(F)F`, the molecule was called inactive. Take `CC(C)[C@@H](Nc1ccc(C(F)(F)F)cc1Cl)C(=O)OC(C#N)c1cccc(Oc2ccccc2)c1` (stereo not given in full): the AC50 was 20.9 µM (active). For the molecule `CNC(=O)CSP(=O)(OC)OC`, the molecule was called inactive. The same measure, in the same setting: the value for `CC(F)(F)CC(F)(F)F` was “inactive”; that for `CS(=O)(=O)c1ccc(C(=O)C2C(=O)CCCC2=O)c(Cl)c1COCC(F)(F)F` was “inactive”.

`Cc1ccccc1OP(=O)(Oc1ccccc1C)Oc1ccccc1C`: the AC50 was 18.7 µM (active).

In the case of `OC(Cc1ccccc1Cl)(Cn1[nH]cnc1=S)C1(Cl)CC1` (stereo not given), the AC50 was 50 µM (active).
